PubChem BioAssay AID1024 (Sanford-Burnham Center for Chemical Genomics, 2008)
In all, about 96,000 compounds went through this assay and about 1,400 (1.5%) were called active.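 The calls were made as follows: active = activation factor of 2 or more for CYP2C9 at a 5 µM dose; inactive = the rest.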 Only a selection was taken, and actives are over-represented in it overall.

These compounds were tested against Cytochrome P450 2C9 (Homo sapiens) (UniProt P11712) (assay: human CYP2C9 activators, primary screen, biochemical, luminescence (AID 1024;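 also: 0 = sulfaphenazole-blocked wells and 1 = vehicle-only wells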)). Details: recombinant CYP2C9, luciferin-H conversion, at 5 µM, hits give high values, factor 1 = untreated enzyme, 0 = blocked.
Chain of Cytochrome P450 2C9 (Homo sapiens) (P11712 whole entry, looked up): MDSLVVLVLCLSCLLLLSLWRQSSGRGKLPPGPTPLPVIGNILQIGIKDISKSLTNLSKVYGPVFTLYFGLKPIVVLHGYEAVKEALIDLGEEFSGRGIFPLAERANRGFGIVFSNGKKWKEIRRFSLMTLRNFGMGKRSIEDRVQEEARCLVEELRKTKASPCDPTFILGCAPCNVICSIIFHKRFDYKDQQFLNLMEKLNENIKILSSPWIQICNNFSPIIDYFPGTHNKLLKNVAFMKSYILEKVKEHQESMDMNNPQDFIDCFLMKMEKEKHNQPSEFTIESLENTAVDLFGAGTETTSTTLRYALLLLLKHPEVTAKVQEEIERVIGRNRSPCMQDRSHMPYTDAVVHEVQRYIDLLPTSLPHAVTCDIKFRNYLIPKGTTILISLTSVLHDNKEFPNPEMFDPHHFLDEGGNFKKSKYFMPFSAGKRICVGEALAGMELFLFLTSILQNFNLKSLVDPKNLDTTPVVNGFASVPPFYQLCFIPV

Row | SMILES | activation factor
1 | Cc1ccc2nc(SCc3nnc(-c4ccccc4[N+](=O)[O-])o3)c(C#N)cc2c1 | 0.8 (inactive)
2 | O=C(CSCc1ccccc1)N1CCc2ccccc21 | 1.1 (inactive)
3 | Cc1ccc(S(=O)(=O)N2CCCC2C(=O)NCc2ccco2)cc1 (stereo not given) | 1.5 (inactive)
4 | O=C(NCc1ccccn1)c1cc(-c2ccccc2Cl)on1 | 2.6 (active)
5 | O=C(CC1OC(=O)c2ccccc21)NC1CCCCC1 (stereo not given) | 2 (active)
6 | CC(C)(C)NS(=O)(=O)CC12CCC(CC1=O)C2(C)C (stereo not given) | 0.8 (inactive)
7 | Cc1cccc(-n2cnc(C(=O)Nc3cccnc3)c2)n1 | 0.1 (inactive)
8 | CCOc1ccc(S(=O)(=O)NCC2CCCO2)cc1 (stereo not given) | 0.9 (inactive)
9 | O=C(CCc1ccc(S(=O)(=O)N2CCOCC2)cc1)Nc1ccc2ccccc2c1 | 0.4 (inactive)
10 | Cc1nc(SCC(=O)N2CC(=O)Nc3ccccc32)c2c(C)c(C)sc2n1 | 0.4 (inactive)
11 | COc1ccc(-c2noc(-c3cccc(OC)c3OC)n2)cc1OC | 2 (active)
12 | Cc1cccc(NC(=O)C2CCN(S(=O)(=O)c3cccc4cccnc34)CC2)c1 | 2.8 (active)
13 | O=S(=O)(NCC1CCCO1)c1ccc2ccccc2c1 (stereo not given) | 3 (active)
14 | COc1ccc(CCNS(=O)(=O)c2ccc(F)cc2)cc1OC | 0.2 (inactive)
15 | Cc1c(C#N)c(NC(=O)c2ccccc2)n(Cc2ccccc2)c1C | 0.4 (inactive)
16 | O=c1c2ccccc2nc2n1C(CSCc1ccccc1)CS2 (stereo not given) | 0.9 (inactive)
17 | CCOc1ccc(S(=O)(=O)N2CCCCCC2)c2ccccc12 | 1.5 (inactive)
18 | Cc1nc2ccc(NC(=O)C(F)(F)F)cc2o1 | 1 (inactive)
19 | COc1ccccc1CNS(=O)(=O)c1ccc(C)cc1 | 2.6 (active)
20 | O=C(O)C1CCCN(S(=O)(=O)c2cccc3cccnc23)C1 (stereo not given) | 1.2 (inactive)
21 | CSc1nc(-c2ccco2)nn1C(=O)CCc1ccccc1 | 1.1 (inactive)
22 | COc1ccc(S(=O)(=O)N2CCC(C(=O)N3CCc4ccccc4C3)CC2)cc1OC | 0.5 (inactive)
23 | CCC(C)NC(=O)c1c(N)n(/N=C/c2cccs2)c2nc3ccccc3nc12 (stereo not given) | 0.8 (inactive)
24 | O=C(COc1ccccc1)NCc1ccc2c(c1)OCO2 | 0.7 (inactive)
25 | Cc1ccc(OC(=O)c2ccccc2C(=O)OCC(F)(F)C(F)F)cc1 | 0.2 (inactive)
26 | CC1(C)CC(=O)C2=C(C1)N=C1SCCC(=O)N1C2c1ccc(C(F)(F)F)cc1 (stereo not given) | 1.2 (inactive)
27 | O=C(Nc1nnc(C2CC2)s1)c1ccccn1 | 1.3 (inactive)
28 | COc1cc(C2C(C(=O)OCCC#N)=C(C)NC3=C2S(=O)(=O)c2ccccc23)cc(OC)c1OC (stereo not given) | 0.5 (inactive)
29 | Cc1ccc(N2CCN(/N=C/c3cccs3)CC2)cc1 | 1.1 (inactive)
30 | CCCOc1ccccc1C(=O)NCCCC(=O)O | 1.1 (inactive)
